Here are results for 87 sequences from the supplement of paper PMC3334620.

The full ranking holds about 33,000 sequences; the median of “E-score (-0.5 to 0.5)” is about -0.032, and the highest 2% start at about 0.36. The sample as a whole holds a higher share of the highest values than the screen did.

For this assay, the target named is T1, Sko1 (UniProt Q02100).
T1 sequence: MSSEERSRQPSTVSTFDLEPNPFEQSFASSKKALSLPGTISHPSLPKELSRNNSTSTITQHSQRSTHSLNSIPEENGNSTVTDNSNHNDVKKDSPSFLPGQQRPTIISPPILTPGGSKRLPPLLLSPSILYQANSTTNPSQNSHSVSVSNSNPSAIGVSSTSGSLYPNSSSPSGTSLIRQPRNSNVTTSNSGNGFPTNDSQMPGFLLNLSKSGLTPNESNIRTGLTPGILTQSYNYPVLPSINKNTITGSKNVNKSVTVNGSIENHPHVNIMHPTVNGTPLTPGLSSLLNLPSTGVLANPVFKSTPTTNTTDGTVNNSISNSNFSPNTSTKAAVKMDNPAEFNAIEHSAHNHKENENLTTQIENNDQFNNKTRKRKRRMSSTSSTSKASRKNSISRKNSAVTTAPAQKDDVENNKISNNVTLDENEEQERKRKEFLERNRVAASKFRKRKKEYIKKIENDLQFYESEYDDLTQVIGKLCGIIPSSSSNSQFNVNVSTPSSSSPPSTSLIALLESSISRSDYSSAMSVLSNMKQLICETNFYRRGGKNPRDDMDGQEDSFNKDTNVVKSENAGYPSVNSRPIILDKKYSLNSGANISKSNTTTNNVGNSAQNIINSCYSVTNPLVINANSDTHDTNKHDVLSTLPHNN
Nature of the assay: PBM E-score (8-mer binding enrichment) (E-score (-0.5 to 0.5)); higher = stronger / more preferred TF binding. The settings on record: protein concentration: 200 nM; construct: GST-full length. Here is the method:
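Universal 'all 10-mer' protein binding microarrays (Agilent AMADID 015681) probed with GST-tagged S. cerevisiae TFs (full-length or DBD) made by in vitro transcription/translation (PURExpress), about 100-200 nM. Bound TF was detected with fluorescent anti-GST. Each ungapped 8-mer (which stands for itself and its reverse complement) is scored by the PBM enrichment score (E-score), a modified Wilcoxon-Mann-Whitney statistic from -0.5 to +0.5, computed with the Universal PBM Analysis Suite. Scale: above 0.35 generally sequence-specific binding.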
Consider AGGGCAAT, for which the “PBM E-score” value is -0.231.
In the case of ACGCAACG it was 0.377; in that of ACGTGCGC, 0.381.
Consider GAAAAGGA, for which the “PBM E-score” value was found to be -0.0667.
In the case of ACAACGGA it was 0.00163.
In the case of AGCGACAG it was -0.155; in that of AGAATGAC, 0.377; in that of TACGTAGA, 0.452.
In the case of CAGTTCAG it was -0.112; in that of CCTGCGTA, 0.315; in that of GGACGTGA, 0.181.
Consider TACACGAA, for which the “PBM E-score” value amounted to 0.251.
Consider AACGTACA, for which the “PBM E-score” value stood at 0.303.
In the case of GCGTGTAC it was 0.227.
Under CGCTGTCC stands -0.0275; under GGTAATCA, 0.0412.
For ATGATGAA, the “PBM E-score” value was determined as 0.321.
Under CGTCAGGC stands 0.272.
Under AACACGTT stands 0.313; under CACGTAGG, 0.396; under CGTTTAAA, 0.277.
Under TGGTGCAA stands -0.0842; under TAGCGTCA, 0.398.
AGACAGAT: the “PBM E-score” value is 0.0457.
In the case of CCAAGCGC it was -0.147; in that of ATTTCGTA, 0.372; in that of AGTACGGA, -0.0994.
In the case of CGTCATAG it was 0.483; in that of AAGGATCC, -0.254.
In the case of AAGCGGAA it was -0.0292.
CACGCGTA: the “PBM E-score” value is 0.311.
In the case of GGAACTAA it was -0.0195.
In the case of AATGACAT it was 0.4.
In the case of AATACGAG it was 0.244; in that of CGTGAATC, 0.13.
Take AAGTAGAT: the “PBM E-score” value is -0.00622.
As to GACACGCA, the “PBM E-score” value was 0.284.
Regarding AGTCGGAA, the “PBM E-score” value is -0.0901.
As for GTCATAAA, the “PBM E-score” value amounted to 0.364.
As to ATAGTTAC, the “PBM E-score” value was 0.212.
Under CGACGTAC stands 0.412; under CCGACCGG, -0.294; under ACGTCAAA, 0.447.
Regarding ATGTCATG, the “PBM E-score” value was determined as 0.403.
Under AACGTTAA stands 0.243; under GATTGGTA, -0.054.
As to TATCATCA, the “PBM E-score” value is 0.272.
Under CCTACGAC stands 0.0224; under CTCCGCCC, -0.254; under CTATAGGA, 0.0338.
Under GAGAACCA stands -0.127; under ACCTGAGC, 0.0188.
Under AACCGCCC stands -0.295; under ATTACGCC, 0.338; under CATTACGC, 0.409.
As for CTCACGCA, the “PBM E-score” value was 0.28.
In the case of CCGTCTGA it was -0.224; in that of GGCGTTAA, -0.0249.
In the case of AAGAAAGG it was 0.00665.
Under CGATTGGA stands -0.0798.
On to TATAACGA, for which the “PBM E-score” value was 0.186.
Turning to ATCTTCGC, the “PBM E-score” value amounted to 0.1.
For GAAACGTC, the “PBM E-score” value was 0.385.
For the sequence GGCTTCCA, the “PBM E-score” value was -0.218.
In the case of ACGCGGCT it was 0.124; in that of ACAACTAG, -0.00944.
Under ACGTGGTG stands 0.376; under TCGTGTAA, 0.116.
Under GTTCGTGA stands -0.0757; under GACGGGCA, -0.145; under AAACGTGA, 0.308.
Consider CGTACGTC, for which the “PBM E-score” value came to 0.45.
Consider ATGTACGG, for which the “PBM E-score” value amounted to -0.046.
Under TGCGTACA stands 0.36; under ACGACGCA, 0.334.
In the case of CATTACCC it was -0.0584; in that of AGAAGTGG, -0.19.
In the case of AAGTAGCT it was 0.0695; in that of CCAGTCTA, -0.255.
On to GAACGACC, for which the “PBM E-score” value is -0.306.
Take CACGCGTC: the “PBM E-score” value came out at 0.291.
Under CGTAACCC stands 0.289; under CCATGGAG, -0.266; under AAACGTCC, 0.13.
Under CCGCAACC stands -0.2.
Under CTGTCATA stands 0.141.
For the sequence GGCCATCA, the “PBM E-score” value turned out to be -0.165.
